About 83,000 compounds went through this panel and 20% of them were active in at least one assay; those are over-represented in the sample as a whole.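 Step 1: grow cells in 96-well plates. Step 2: add test compound at a single concentration. Step 3: incubate 48 h. Step 4: record percent growth.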 Active and inactive are the calls of the source. The calls were made as follows: active = growth percent below 10; inactive = the rest.
system: HL-60(TB) leukemia; test: NCI-60 one-dose screen, 48 h (100 = growth as untreated, 0 = no growth, -100 = all killed); settings: 10 µM unless noted

Row | Structure (SMILES) | growth
1 | COc1cc(CNc2ccccc2C(=O)N2CCN(C(=O)c3cc(-c4cc(OC)c(OC)c(OC)c4)n4nc(-c5ccccc5)cc4n3)CC2)cc(OC)c1OC | 34.7% (inactive)
2 | Nc1nc(Nc2cccc(F)c2)nc2ccccc12 | 28.6% (inactive)
3 | COc1ccc(N2CCN(CC(=O)N3CCN(c4nnc(-c5ccccc5)c(-c5ccccc5)n4)CC3)CC2)cc1 | -36.3% (active)
4 | Cn1cc(-c2cc3ncnc(Nc4ccc(CC(=O)Nc5cc(C(C)(C)C)nn5C)cc4)c3s2)cn1 | 63.4% (inactive)
5 | Cn1cc(-c2nnc(-c3cn(C)c4ncc(Br)cc34)s2)c2cc(Br)ccc21 | 106% (inactive)
6 | O=S(=O)(Nc1ccc(F)cc1F)c1ccc(-c2cnc(C3CC3)o2)cc1 | 1% (active)
7 | O=S(=O)(Cc1ccc(Cl)cc1Cl)c1ccc(Cl)cc1 | 10.5% (inactive)
8 | COc1cc(C2C=C(C)N=C3SC=NN32)cc(OC)c1OC (stereo not given) | 94.7% (inactive)
9 | COc1ccc(-c2cc(-c3ccc(OC)cc3)c3sc(=O)[nH]c3n2)cc1 | 84.7% (inactive)
10 | COc1ccc(-c2nnc(COc3ccc(C(=O)/C=C/c4ccco4)cc3)o2)cc1 | 79.7% (inactive)
11 | Cc1nc(-c2ccc(Cl)cc2)ccc1NC(=O)Nc1cccc(C(F)(F)F)c1 | 79.7% (inactive)
12 | CC(=Nc1ccccc1)C1=C(O)C(Cc2cccc(F)c2)NC1=O (stereo not given) | -15.2% (active)
13 | O=C1C=CC(=O)c2c(O)c(CO)c(CO)c(O)c21 | 64.2% (inactive)
14 | Cc1cc(-c2ccccc2)on1 | 89.2% (inactive)
15 | O=[N+]([O-])c1ccc(Br)o1 | 74.8% (inactive)
16 | Clc1ccc([I+]c2ccc(Cl)cc2Cl)c(Cl)c1 | -38.3% (active)
17 | CNc1ccc(-c2cc(=O)oc3ccc(Cl)cc23)cc1 | -13.5% (active)
18 | COc1cc(-c2nc(N3CCN(C)CC3)c3ccccc3n2)cc(OC)c1OC | 67% (inactive)
19 | CS(=O)(=O)Nc1cccc(-c2ccc3ncnc(Nc4cncc(Cl)c4)c3c2)c1 | 35.5% (inactive)
20 | COc1ccc(C(=O)c2cc(C)c(OC)c(C)c2)cc1OC(=O)CCl | -43.6% (active)

Row | Structure (SMILES) | growth
21 | CCCCCc1c(C)[nH]c(/C=C2\N=C(c3ccc[nH]3)C=C2Oc2ccc(Cl)cc2)c1C | -40.3% [100 µM] (active)
22 | Cc1ccccc1-c1nc(C(Cl)Cl)nc2cc(-c3ccccc3)nn12 | 92% (inactive)
23 | Nc1nc2ncc(CNc3ccc(C(=O)N[C@@H](CCc4nn[nH]n4)C(=O)O)cc3)nc2c(=O)[nH]1 | 109% (inactive)
24 | COc1nc2ccccc2cc1/C=C1/C=C(c2ccccc2)NC1=O | -8.46% (active)
25 | Cc1cc(=O)n(C(=O)Nc2ccccc2Cl)c2cc(O)ccc12 | 107% (inactive)
26 | COc1ccc(/C=C2/CCc3cc4ccc(OC)cc4[o+]c32)c(O)c1 | 60.8% (inactive)
27 | c1ccc2cc(C[n+]3ccn(CCCCCCCCCCn4cc[n+](Cc5ccc6ccccc6c5)c4)c3)ccc2c1 | -67.8% (active)
28 | COc1ccc(CCN2CCCn3c2nc2ccccc2c3=O)cc1 | -5.2% (active)
29 | N#CCCN(CCCN1CCOCC1)CN1C(=O)c2ccccc2C1=O | 83.2% (inactive)
30 | C[C@@H]1C[C@H]2C(=O)O[C@@H](C)[C@H](NC(=O)[C@H](Cc3cc(F)cc(F)c3)NC(=O)Nc3ccc(Cl)cc3F)C(=O)N3C[C@H](O)C[C@H]3C(=O)N3CCN(C)C[C@H]3C(=O)N[C@@H](C)C(=O)N2C1 | 30.1% (inactive)
31 | CC(=O)c1ccc(-n2c(-c3cc(-c4ccsc4)n[nH]3)n[nH]c2=S)cc1 | 112% (inactive)
32 | Cl[C@@H]1CCO[C@H](c2cc3ccccc3c3ccccc23)C1 | 92.9% (inactive)
33 | O=C1NCC2CCCC1C2 (stereo not given) | 98.6% (inactive)
34 | CCOc1ccccc1-c1cc(-c2cccs2)c(C#N)c(=O)[nH]1 | 78.9% (inactive)
35 | COc1ccc(/C(=C\c2ccccc2)C(=O)O)cc1OC | 112% (inactive)
36 | CCOC(=O)/C(O)=C(\C=N\C(=S)Nc1ccc(Cl)c(Cl)c1)C(=O)OCC | 83.6% (inactive)
37 | C[C@@H]1C[C@H](N)C[C@H](c2ccncc2NC(=O)c2ccc(F)c(-c3c(F)cccc3F)n2)C1 | -0.14% (active)
38 | COc1cc(/C=C/c2c(C(C)=O)c(C)nc3ccccc23)cc(OC)c1OC | 0.0645% (active)
39 | Ic1ccc(Nc2nc3nonc3nc2Nc2ccc(I)cc2)cc1 | -50.2% (active)
40 | COC(=O)c1c[n+]([O-])ccc1OC | 106% (inactive)

Source: PubChem BioAssay (NCI)
